Calls of active or inactive are those of the source. How the source made its calls: active means hit-call score of the fitted dose curve at least 0.9, where 1 is the maximum; inactive means score below 0.9.
Assay: ATG_M_19_CIS: Attagene CIS-FACTORIAL HepG2 Assay for M19 Transcription Factor (Internal Marker) (AID 2282939)
Details: HepG2 Attagene CIS-FACTORIAL M19 internal marker reporter; actives raise or lower the signal
Protocol: ATG_CIS is a cell-based, multiplexed-readout assay that uses HepG2, a human liver cell line, with measurements taken at 24 hours after chemical dosing in a 24-well plate.ATG_M_19_CIS is one of 52 assay component(s) measured or calculated from the ATG_CIS assay. It is designed to make measurements of mRNA induction, a form of inducible reporter, as detected with fluorescence intensity signals by Reverse transcription polymerase chain reaction (RT-PCR) and Capillary electrophoresis technology.Data from the assay component ATG_M_19_CIS was analyzed into 1 assay endpoint. This assay endpoint, ATG_M_19_CIS, was analyzed with bidirectional fitting relative to DMSO as the negative control and baseline of activity. Using a type of inducible reporter, measures of mRNA for gain or loss-of-signal activity can be used to understand the background control at the transcription factor-level as they relate to the gene . Furthermore, this assay endpoint can be referred to as a secondary readout, because this assay has produced multiple assay endpoints where this one serves a background control function. To generalize the intended target to other relatable targets, this assay endpoint is annotated to the background measurement intended target family, where the subfamily is internal marker.
Human liver HepG2 cells are transiently transfected with multiple reporter transcription units (MRTUs) in 6-well plates using FuGene 6 reagent (Roche; 3 ml FuGene/1 mg DNA). The MRTU constructs are regulated by a cis-regulating element (promoter). […] A major difference between the CIS and TRANS system is that in CIS activities of endogenous TFs are measured, whereas the TRANS assay evaluates changes in activities of exogenous, chimeric NR-Gal4 proteins. […] At the end of 24 hour incubation, total RNA was isolated using TriZol reagent (Invitrogen). The isolated RNA is then reverse-transcribed using oligo(dT) primer and Mo-MLV reverse transcriptase (Invitrogen) with DNAse I (Ambion) treatment for 30 min. The one-tenth of the produced cDNA was amplified by PCR using Taq DNA polymerase (Invitrogen) and two reporter sequence-specific primers. The PCR products were fluorescently labeled by primer extension with 6-arboxyfluorescein (6-FAM) 5'-labeled reporter sequence-specific primer (2 min at 95 C, 20 s at 68 C and 10 min at 72 C) and these products were digested with 5U of HpaI (New England Biolabs) for 2h at 37 C. The fragments were purified using Qiaquick PCR columns (Qiagen), analyzed on an ABI 3130xL genetic analyzer (Applied Biosystems) with peak positions identified by using a set of X-rhodamine (ROX)-labeled MapMarker1000 molecular weight standards (BioVentures). The raw capillary electrophoresis data was processed using Attagraph software (Attagene).

Q: Which outcome does the source give for `CCCCCCOC(=O)CC` here?
A: Its outcome is “inactive”.

Q: With `Cc1ccccc1C=O` as the compound, how does the outcome read?
A: Its outcome is “inactive”.

Q: With `Clc1ccc2c(c1)C(N1CCNCC1)=Nc1ccccc1O2` as the compound, how does the outcome read?
A: The outcome was “inactive”.

Q: For `Cc1c(Cl)c(=O)oc2cc(O)ccc12`, which outcome is on record?
A: Its outcome is “inactive”.

Q: With `CN(C)c1ccc(O)c2c1C[C@H]1C[C@H]3[C@H](N(C)C)C(=O)C(C(N)=O)=C(O)[C@@]3(O)C(=O)C1=C2O` as the compound, how does the outcome read?
A: The outcome was “inactive”.

Q: Which outcome does the source give for `Cc1ccc2n[nH]nc2c1` here?
A: Its outcome is “inactive”.

Q: Which AC50 does the source give for `C=CC(C)(O)CCC=C(C)CCC=C(C)C` (stereo not given) here?
A: Its AC50 is 176 µM (active).

Q: Which outcome does the source give for `CCCCCCC#CC(=O)OC` here?
A: The outcome was “inactive”.

Q: Which outcome does the source give for `CC(C)OP(=O)(CP(=O)(OC(C)C)OC(C)C)OC(C)C` here?
A: The outcome was “inactive”.

Q: Which outcome does the source give for `O=C(O)CN(CCN(CC(=O)O)CC(=O)O)CCN(CC(=O)O)CC(=O)O` here?
A: Its outcome is “inactive”.

Q: With `COc1cccc(OC)c1` as the compound, how does the outcome read?
A: The outcome was “inactive”.

Q: Which outcome does the source give for `NNc1nc(-c2ccc(N)cc2)cs1` here?
A: The outcome was “inactive”.

Q: For `O=C=NC1CCC(CC2CCC(N=C=O)CC2)CC1` (stereo not given), which AC50 is on record?
A: The AC50 was 100 µM (active).

Q: Which outcome does the source give for `O=C(O)CCCCC1CCSS1` (stereo not given) here?
A: The outcome was “inactive”.

Q: Which outcome does the source give for `CC1(C)[C@H](C(=O)OCc2cccc(Oc3ccccc3)c2)[C@@H]1C=C(Cl)Cl` here?
A: The outcome was “inactive”.

Q: Which outcome does the source give for `CC(=O)Nc1ccc(C)cc1C` here?
A: Its outcome is “inactive”.

Q: For `CC(=O)OCc1ccc2c(c1)OCO2`, which outcome is on record?
A: The outcome was “inactive”.

Q: With `CCO[Si](CCCS)(OCC)OCC` as the compound, how does the outcome read?
A: The outcome was “inactive”.

Q: With `CC(C)[C@@H]1CC[C@@H](C)CC1=O` as the compound, how does the outcome read?
A: Its outcome is “inactive”.

Q: Which outcome does the source give for `O=CCCc1ccccc1` here?
A: The outcome was “inactive”.

Q: For `CCCc1c(OCCCOc2ccc(OCC(=O)O)cc2)ccc(C(C)=O)c1O`, which outcome is on record?
A: Its outcome is “inactive”.

Q: For `CC1CC(OC(=O)c2ccccc2O)CC(C)(C)C1` (stereo not given), which outcome is on record?
A: Its outcome is “inactive”.

Q: With `OCCOc1cccc(OCCO)c1` as the compound, how does the outcome read?
A: Its outcome is “inactive”.

Q: For `CCCC(=O)OCCC(C)CCC=C(C)C` (stereo not given), which outcome is on record?
A: Its outcome is “inactive”.

Q: Which outcome does the source give for `CCCCCCCCCOC(C)=O` here?
A: Its outcome is “inactive”.

Q: With `CC(C)(C#N)c1cc(Cn2cncn2)cc(C(C)(C)C#N)c1` as the compound, how does the outcome read?
A: The outcome was “inactive”.

Q: Which outcome does the source give for `Cc1c(N(C)C)c(=O)n(-c2ccccc2)n1C` here?
A: Its outcome is “inactive”.

Q: With `CCC(C(=O)NC(N)=O)c1ccccc1` (stereo not given) as the compound, how does the outcome read?
A: Its outcome is “inactive”.

Q: For `C#C[C@]1(O)CC[C@H]2[C@@H]3CCC4=Cc5oncc5C[C@]4(C)[C@H]3CC[C@@]21C`, which outcome is on record?
A: Its outcome is “inactive”.

Q: Which outcome does the source give for `COc1c(Cl)c(Cl)c(Cl)c(Cl)c1Cl` here?
A: Its outcome is “inactive”.

Q: For `CCC(O)CO` (stereo not given), which outcome is on record?
A: The outcome was “inactive”.

Q: For `CCCCCCCCCCCCCCCC(=O)OC[C@H](O)[C@H]1OC(=O)C(O)=C1O`, which outcome is on record?
A: Its outcome is “inactive”.

Q: Which outcome does the source give for `NC(=O)Nc1ccc(Cl)cc1` here?
A: The outcome was “inactive”.

Q: With `CCN(CC)c1ccc2c(-c3ccccc3C(=O)O)c3ccc(=[N+](CC)CC)cc-3oc2c1` as the compound, how does the outcome read?
A: The outcome was “inactive”.

Q: For `CCCCCC(=O)OCCc1ccccc1`, which outcome is on record?
A: Its outcome is “inactive”.

Q: Which outcome does the source give for `CC(=O)c1c(C)cc(C(C)(C)C)cc1C` here?
A: Its outcome is “inactive”.

Q: With `CCCCCCCCCCCCCOS(=O)(=O)O` as the compound, how does the outcome read?
A: Its outcome is “inactive”.

Q: With `CC(=O)[C@H]1CC[C@H]2[C@@H]3CC=C4C[C@@H](O)CC[C@]4(C)[C@H]3CC[C@]12C` as the compound, how does the outcome read?
A: The outcome was “inactive”.

Q: With `CC(=O)[O][Al][O]C(C)=O` as the compound, how does the outcome read?
A: The outcome was “inactive”.

Q: With `CCCCO` as the compound, how does the outcome read?
A: Its outcome is “inactive”.
